About 5,700 (36%) of roughly 16,000 compounds were called active. Inconclusive results (about 24%) are left out. Some of the results follow. Values without a mark were called inactive. Calls come from the whole dose curve; as a rule, active = well fitted curve in the direction sought with a large enough effect; inconclusive = small, poorly fitted or top-dose-only effect, or effect the other way; inactive = no such curve, though single readings can be large or run the other way.
target: Cytochrome P450 1A2 (Homo sapiens) (UniProt P05177); experiment: Cytochrome panel assay with activity outcomes; details: recombinant CYP, pro-luciferin dealkylation, luminescence, p450-cyp1a2; series mostly up to 57.1 µM
% is set by controls: 0 for no effect and ±100 for the full control effect.

Chain of Cytochrome P450 1A2 (Homo sapiens) (P05177 whole entry, looked up): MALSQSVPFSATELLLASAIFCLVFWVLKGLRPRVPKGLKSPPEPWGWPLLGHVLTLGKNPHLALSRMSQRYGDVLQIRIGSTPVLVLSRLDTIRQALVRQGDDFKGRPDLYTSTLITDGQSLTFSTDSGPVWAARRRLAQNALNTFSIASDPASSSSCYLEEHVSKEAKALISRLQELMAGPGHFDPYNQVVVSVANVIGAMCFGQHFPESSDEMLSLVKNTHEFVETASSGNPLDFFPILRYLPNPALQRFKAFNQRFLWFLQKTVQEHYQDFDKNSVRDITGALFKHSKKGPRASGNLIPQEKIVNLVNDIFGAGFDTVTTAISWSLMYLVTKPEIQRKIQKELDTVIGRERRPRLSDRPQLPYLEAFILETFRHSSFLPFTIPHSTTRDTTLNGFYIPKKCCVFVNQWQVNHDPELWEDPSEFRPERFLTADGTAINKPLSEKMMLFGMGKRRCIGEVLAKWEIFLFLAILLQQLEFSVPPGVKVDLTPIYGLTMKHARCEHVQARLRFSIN

SMILES	AC50	activity, negative = inhibition
O=C1CC(N2CCOCC2)C(=O)N1c1cccc(Cl)c1 (centres undefined)	inactive	
O=C(O)c1ccccc1/C=N\N=C1c2ccccc2-c2ccccc21	0.316 µM (active)	
O=C(c1cnccn1)N1CCC[C@@]2(CCN(c3ccncc3)C2)C1	inactive	
CC1CN(C(=O)COc2ncnc3ccccc23)CC(C)O1 (centres undefined)	inactive	
CC(Sc1ccc2c(c1)OCCO2)C(=O)Nc1ncc(Cl)cc1Cl (centres undefined)	6.31 µM (active)	
CC[C@H](Cc1c(I)cc(I)c(N)c1I)C(=O)O	12.6 µM (active)	
c1ccc(-c2n[nH]c(-c3ccccc3)c2-c2nc3ccccc3[nH]2)cc1	8.91 µM (active)	
CC(=O)N1CCC2(CCCN(c3ncccn3)C2)CC1	inactive	
COc1ccc(C2C(=O)N(C3CCCCCC3)CC(=O)N2Cc2ccccc2)cc1OC (centres undefined)	inactive	
CC1CN(C(NC(=O)C(C)(C)C)C(Cl)(Cl)Cl)CC(C)O1 (centres undefined)	inactive	
COc1ccc(/C=C(\C#N)C(N)=O)c(OC)c1	1.58 µM (active)	
Brc1ccc2cccnc2c1	2.51 µM (active)	
CN(C)CCCNc1c(C(=O)O)cnc2c1cnn2C	inactive	
COc1ccc2oc(-c3ccc(C)c(NC(=O)c4ccc(N5CCOCC5)c([N+](=O)[O-])c4)c3)nc2c1	inactive	
CC(C)NC(=O)N1CC[C@@]2(CCCN(C(=O)c3csnn3)C2)C1	inactive	
CCC[C@@H]1C[C@@]1(CCC)C(NS(=O)(=O)c1cccc2cccnc12)c1ccc(Cl)cc1 (some centres undefined)	inactive	
O=c1c(-c2cccs2)nc2cncnc2n1-c1ccccc1	12.6 µM (active)	
Cc1ccc(S(=O)(=O)NCc2ccccc2)cc1	0.501 µM (active)	
CC(C)(C)N(NC(=O)c1ccccc1)C(=O)c1cccc(C(=O)N(NC(=O)c2ccccc2)C(C)(C)C)c1	inactive	
CCCCCCCCCCCC1=C(O)C(=O)C=C(O)C1=O	inactive	
COC(=O)[C@]1(C)CCC(c2ccc(C)cc2)=C(CC(=O)O)C1		-8.38% [at 2.29 µM]
COC(=O)Cn1cc(/C=N/NC(=O)c2ccc(C#N)cc2F)c2ccccc21	3.55 µM (active)	

SMILES	AC50	activity, negative = inhibition
CCN(CC)N=Nc1[nH]nc2nc(C)cc(C)c12	2.51 µM (active)	
COc1cc(COc2cc(N)c(Cl)cc2C(=O)CCC2CCN(CCNS(C)(=O)=O)CC2)cc(OC)c1	inactive	
Cn1c(=O)c2[nH]c(/N=N\N3CCN(CCO)CC3)nc2n(C)c1=O		-14.7% [at 2.29 µM]
COc1ncc2nc(-c3cccs3)c(=O)n(-c3ccccc3)c2n1	2 µM (active)	
O=C(NCc1ccccc1)C(c1ccncc1)N(C(=O)c1csnn1)C1CC1 (centres undefined)	inactive	
O=C(NCCNC[C@@H](O)COc1ccc(O)cc1)N1CCOCC1	inactive	
O=C(O)c1cc(=O)[nH]c(SCc2ccccc2)n1		-12% [at 11.4 µM]
CCC(C)(C)n1nnnc1C(c1ccc(C)cc1)N1CCC(C)CC1 (centres undefined)	inactive	
Cc1nnc(NS(=O)(=O)c2ccc(N)cc2)s1	inactive	
COc1ccc(-n2c(-c3ccccc3)nc(=S)c3c2CCCC3)cc1	inactive	
CCNc1nc(NCC)nc(ON=C(C)C)n1	14.1 µM (active)	
Cc1noc(C)c1-c1nc(N2CCOCC2)c2ccccc2n1	0.316 µM (active)	
O=C(Nc1cccc(F)c1)Nc1ccccn1	2 µM (active)	
COc1ccc(NC(=S)Nc2ncccc2C)c(OC)c1	1.12 µM (active)	
Cc1ccc(CCN2CC(C(=O)NCCN3CCCCCC3)CC2=O)cc1 (centres undefined)	inactive	
CN(C)CCNc1ncnc2c1sc1nc(N3CCOCC3)c3c(c12)CC(C)(C)SC3	inactive	
CCCCCOc1ccc(C(=O)NCC2(c3ccccc3)CCOCC2)cc1	15.8 µM (active)	
COc1ccc(-n2c(C)n[nH]c2=O)cc1OC	inactive	
COC(=O)[C@H](C)NC(=O)C/C=C\[C@@H](C)[C@H]1C=C[C@H](O)[C@@H](CO)O1		-5.17% [at 11.4 µM]
Cn1nc(-c2ccc(N3CCOCC3)c(NS(=O)(=O)c3ccc(Cl)cc3)c2)c2ccccc2c1=O	inactive	
O=c1c(-c2ccc(F)cc2)nc2cnc(N3CCOCC3)nc2n1C1CC1	inactive	
O/N=C/c1cc(Cl)ccc1OCc1cccc2ccccc12	0.112 µM (active)	

SMILES	AC50	activity, negative = inhibition
CC(=O)N1CCC[C@@]2(CCN(c3ncccn3)C2)C1	inactive	
CCOc1c2ccc(C(=O)NCCCCc3ccccc3)cc2nn1C	2.51 µM (active)	
NCCSSCCN	inactive	
CC(=O)Nc1ccc(NC(=O)Cn2c(-c3ccc(F)cc3)cnc2SCC(=O)Nc2c(C)cccc2C)cc1	inactive	
O=C(c1cnccn1)N1CCC[C@@]2(CCN(c3cccc(-c4ccccc4)c3)C2)C1	25.1 µM (active)	
N#Cc1c(NC(=O)CCN2C(=O)c3ccccc3C2=O)oc(-c2ccccc2)c1-c1ccccc1	2.24 µM (active)	
c1nc(N2CCNCC2)c2cc(-c3ccc4c(c3)OCO4)ccc2n1	2 µM (active)	
CCN1CCN(CCC(=O)Nc2cccc(OC)c2)CC1	inactive	
c1cnc2ccc(C(c3nnnn3C3CCCC3)N3CCN4CCCC4C3)cc2c1 (centres undefined)	inactive	
CCCn1nc2cc(C(=O)NCCc3ccc(C)cc3)ccc2c1OCC	inactive	
CC(C)NC[C@H](O)COc1cccc2ccccc12	0.2 µM (active)	
NC(=O)C1CCN(C(=O)OCc2ccccc2)CC1	inactive	
Cc1ccc(C(=O)COC(=O)c2ccc3c(c2)C(=O)N(c2cccc4ncccc24)C3=O)cc1C	inactive	
COc1cc(/C=N/O)cc(Br)c1OCc1cccc(Cl)c1	0.631 µM (active)	
COc1ccc(NC(=O)CSc2nnc(CNC(=O)c3ccco3)n2-c2ccccc2OC)cc1	inactive	
CC(=O)NC1(c2cccc(F)c2)CCN(CC(=O)NC2CCCCC2)CC1	inactive	
CC(=O)N1CCC[C@@]2(CCN(Cc3nccs3)C2)C1	inactive	
C1CCc2nnnn2CC1		-4.71% [at 25.6 µM]
C[C@@]1(C(NC(=O)c2ccc(-c3ccccc3)cc2)c2ccc(Cl)cc2)C[C@H]1C1CCCCC1 (some centres undefined)	inactive	
O=C(Cc1csc(Nc2nc(=S)[nH]c3ccccc23)n1)NCc1cccc(Cl)c1	4.47 µM (active)	
